Results: PubChem BioAssay (NCATS)
Records with an inconclusive call do not appear. A number with no mark means an inactive call. Active and inactive are the calls of the source. Calls come from the whole dose curve.

Test: A High-Content qHTS Against Drug Library for the Identification of Small Molecules that Inhibit DYT1 Early Onset Primary Dystonia-Associated Cell Pathology (AID 1645839)
Conditions: HEK293 Flp-In EGFP-delE TorsinA, punctate imaging, 48 h; series mostly up to 46.1 µM; % pathology change, negative = correction: at the top concentration
Source text: Nicole Calakos M.D., Ph.D.
Duke University School of Medicine, Durham, NC
In DYT1 dystonia due to delGAG in the TOR1A gene, there is a robust and widely replicated finding of TorsinA protein mislocalization caused when the mutant protein is in excess of the wildtype protein (1-7). Stable HEK293 cell lines were created that replicate this phenomenon. Inducible expression of an EGFP-hu delE TorsinA encoding cDNA causes pronounced punctate cellular distribution. […] This phenotypic difference in EGFP-huTorsinA fusion protein distribution serves as an indicator of cell pathology. […] RNAi screen results with the assay were validated in DYT1 patient cell phenotypes, intersected with a known dystonia gene, and led to discovery of new human genetic dystonia associations.
The bioassay described herein is a high-content image screen with two readouts. The "%pathology" readout is the primary qHTS data channel, while the "cellcount" is the counterscreen qHTS channel. Desired active compounds are those that show inhibition in %pathology channel but no activity or minimal toxicity in cellcount readout.
1. Kustedjo, K., Bracey, M.H., and Cravatt, B.F. (2000). […] J. Biol. Chem. 275, 27933 - 27939.
2. Bragg, D.C., Kaufman, C.A., Kock, N., and Breakefield, X.O. (2004). Inhibition of N-linked glycosylation prevents inclusion formation by the dystonia-related mutant form of torsinA. Mol. Cell. Neurosci. 27, 417 - 426.
3. Gonzalez-Alegre, P., and Paulson, H.L. (2004). Aberrant Cellular Behavior of Mutant TorsinA Implicates Nuclear Envelope Dysfunction in DYT1 Dystonia. J. Neurosci. 24, 2593 - 2601.
4. Goodchild, R.E., and Dauer, W.T. (2004). Mislocalization to the nuclear envelope: an effect of the dystonia-causing torsinA mutation. Proc. Natl. Acad. Sci. U. S. A. 101, 847 - 852.
5. Kock, N., Allchorne, A.J., Sena-Esteves, M., Woolf, C.J., and Breakefield, X.O. (2006). RNAi blocks DYT1 mutant torsinA inclusions in neurons. Neurosci. Lett. 395, 201 - 205.
6. Hewett, J.W., Nery, F.C., Niland, B., Ge, P., Tan, P., Hadwiger, P., Tannous, B.A., Sah, D.W.Y., and Breakefield, X.O. (2008). siRNA knock-down of mutant torsinA restores processing through secretory pathway in DYT1 dystonia cells. Hum. Mol. Genet. 17, 1436 - 1445.
7. Calakos, N., Patel, V.D., Gottron, M., Wang, G., Tran-Viet, K.N., Brewington, D., Beyer, J.L., Steffens, D.C., Krishnan, R.R., and Zuchner, S. (2010). Functional evidence implicating a novel TOR1A mutation in idiopathic, late-onset focal dystonia. J. Med. Genet. 47, 646 - 650.
8. Rittiner* JE, Caffall* ZF, Hernandez-Martinez R, Sanderson SM, Pearson JL, Tsukayama KK, Liu AY, Xiao C, Tracy S, Shipman MK, Hickey P, Johnson J, Scott B, Stacy M, Saunders-Pullman R, Bressman S, Simonyan K, Sharma N, Ozelius LJ, Cirulli ET, Calakos N. Functional Genomic Analyses of Mendelian and Sporadic Disease Identify Impaired eIF2alpha Signaling as a Generalizable Mechanism for Dystonia. Neuron. 2016 Dec 21;92(6):1238-1251. doi: 10.1016/j.neuron.2016.11.012. Epub 2016 Dec 8. PMID: 27939583; PMCID: PMC5320521.
High-content, High-throughput Drug Screening Assay
The TorsinA mislocalization assay was modified from the previously published assay to accommodate compound testing in 1536 well format.1 Briefly, Flp-In T-REx 293 cells from Invitrogen in which a single copy of a cDNA is recombined into a specific genomic locus was used to create tetracycline-inducible expression of cDNA encoding either EGFP-hTOR1A (WT) or EGFP-delE hTOR1A (DYT1). WT and DYT1 cells were diluted to a concentration of 2 x 10^5 cells/mL in reduced serum media (DMEM High Glucose containing 1% tetracycline-tested FBS, 2 mM L-Glutamine, and 1% Penicillin/Streptomycin). 4 µl of WT cells and 4 µl of DTY1 cells were added to column 1 and columns 2-48, respectively, of a poly-D-lysine-coated, low base, black, clear bottom 1536 well plate (Corning, Corning, NY) using the BioRAPTR FRD Microfluidic Workstation (Beckman Coulter, Indianapolis, IN). The final cell number was 800 cells/well. […]
Potency is the fitted concentration of half-maximal effect.

SMILES	% pathology change, negative = correction [%]	Potency
CN(C)CCC[C@@]1(c2ccc(F)cc2)OCc2cc(C#N)ccc21	2.04	–
Cc1ccc(S(=O)(=O)NC(=O)NC2CCCC2)cc1	-0.951	–
NS(=O)(=O)c1cc2c(cc1Cl)NC(CC1CCCC1)NS2(=O)=O (stereo not given)	-18.4	–
Oc1ccccc1C=NCc1ccccc1	1.65	–
C[N+]1(CC2COC(c3ccccc3)(C3CCCCC3)O2)CCCCC1 (stereo not given)	8.1	–
O=C(O)CCc1nc2ccccc2[nH]1	13	–
CC(C)(C)NC[C@H](O)COc1cccc2c1CCCC2=O	-1.74	–
CCNC(=O)NCc1cccc(Cl)c1	20.3	–
CC(=O)OCC1=C(C(=O)O)N2C(=O)[C@@H](NC(=O)CSc3ccncc3)[C@H]2SC1	4.32	–
CC(C)(C)NCC(O)COc1cccc2c1C[C@H](O)[C@H](O)C2 (stereo not given in full)	20.8	–
FC(F)(F)C(F)(F)C(F)(F)C(F)(F)C(F)(F)C(F)(F)C(F)(F)C(F)(F)Br	8.61	–
NCCNC(=O)c1ccc(Cl)cn1	19.7	–
CCCCOC(=O)CC(CC(=O)OCCCC)(OC(C)=O)C(=O)OCCCC	-11.3	–
O=C(Nc1ccc([N+](=O)[O-])cc1)Nc1ccc([N+](=O)[O-])cc1	-7.05	–
C=C1c2cccc(O)c2C(O)=C2C(=O)[C@]3(O)C(O)=C(C(N)=O)C(=O)[C@@H](N(C)C)[C@@H]3[C@@H](O)[C@H]12	-1.29	–
CC(=O)NO	7.53	–
C=C[C@H]1CN2CC[C@H]1C[C@@H]2[C@@H](O)c1ccnc2ccc(OC)cc12	-15.2	–
CC1CCc2c(N3CCC(O)CC3)c(F)cc3c(=O)c(C(=O)O)cn1c23 (stereo not given)	4.83	–
CC(=O)OC[C@H]1O[C@@H](n2ncc(=O)[nH]c2=O)[C@H](OC(C)=O)[C@@H]1OC(C)=O	16.1	–
CCCCNC(=O)NS(=O)(=O)c1ccc(N)cc1	-16.7	–

SMILES	% pathology change, negative = correction [%]	Potency
CCCCCCCCCCCCSCCOCCO	9.9	–
C[C@@H](O)[C@H]1C(=O)N2C(C(=O)O)=C(S[C@@H]3CN[C@H](CNS(N)(=O)=O)C3)[C@H](C)[C@H]12	0.406	–
CCOC(=O)[C@H](CCc1ccccc1)N[C@@H](C)C(=O)N1[C@H](C(=O)O)C[C@@H]2CCC[C@@H]21	6.42	–
NS(=O)(=O)Cc1noc2ccccc12	15.7	–
CCCCN1C[C@H](O)[C@@H](O)[C@H](O)[C@H]1CO	-17.2	–
CCCN(CCC)S(=O)(=O)c1ccc(C(=O)O)cc1	1.14	–
CC(=O)NC(=O)c1ccccc1O	3.27	–
CN1CCN(CCC(=O)N2c3ccccc3Sc3ccc(C(F)(F)F)cc32)CC1	–	3.16 µM (active)
CCNC(=O)/C=C/c1cccc(Br)c1	-2.59	–
O=C1C(O)=C(O)C(=O)C(O)=C1O	-16.6	–
OC[C@H]1O[C@@H]2O[C@H]3[C@H](O)[C@@H](O)[C@@H](O[C@H]4[C@H](O)[C@@H](O)[C@@H](O[C@H]5[C@H](O)[C@@H](O)[C@@H](O[C@H]6[C@H](O)[C@@H](O)[C@@H](O[C@H]7[C@H](O)[C@@H](O)[C@@H](O[C@H]8[C@H](O)[C@@H](O)[C@@H](O[C@H]1[C@H](O)[C@H]2O)O[C@@H]8CO)O[C@@H]7CO)O[C@@H]6CO)O[C@@H]5CO)O[C@@H]4CO)O[C@@H]3CO	10.5	–
CCOc1ccc(NC(C)=O)cc1	3.56	–
O=C(O)P(=O)(O)O	7.57	–
CN(C)C(=O)Nc1ccc(Cl)c(Cl)c1	-7.51	–
O=C(O)c1ccc(S(=O)(=O)N(Cl)Cl)cc1	3.83	–
CCC(C(=O)OCCOCCN(CC)CC)c1ccccc1 (stereo not given)	12.5	–
CC(C)[C@@H]1CC[C@@H](C)CC1=O	10.2	–
OC[C@H]1O[C@@H](Oc2ccc(O)cc2)[C@H](O)[C@@H](O)[C@@H]1O	6.26	–
CN1CCN(C2=Nc3cc(F)ccc3Cc3ccccc32)CC1	-2.49	–
Cl/C(=C\n1cncn1)c1ccc(Cl)cc1Cl	5.3	–
